Bioassay records deposited in PubChem by National Center for Advancing Translational Sciences (NCATS).
Pf growth 48h – inhibits P. falciparum growth in the first generation, 48 h | Potency, µM (top dose mostly 28.7 µM), inactives show top-dose activity change, negative = inhibition, actives largely listed as inhibitors | AID 504832 | actives 5.9% (n = 310,000) | P. falciparum luciferase growth in erythrocytes, 48 h; further: potency means the concentration at half of the fitted maximal effect; on the % scale 0 is the no-effect control and ±100 the full control effect
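Compounds are pin-transferred into medium, infected erythrocytes (2% hematocrit, 0.1% parasitemia final) are added, and plates sit one parasite generation at 37 C in 5% CO2. Detection reagent is then added and luminescence measured.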
Shiga inhibitor – inhibitors of Shiga toxin in Vero cells | Vero cells, Shiga toxin protein synthesis inhibition reporter | actives 9.2% (n = 290,000) | inhibition, % at 38.7 µM; in the data active means inhibition mostly above about 28%, no sharp cut-off; inactive means mostly below about 43%; further: 0% is about no effect
HCMV antiviral – human cytomegalovirus inhibition. HFF cells, HCMV-luciferase reporter, 72 h; active compounds read low. activity change, negative = inhibition, % at 57.5 µM. actives 4.5% (n = 410,000). AID 1259415; in the data active means activity change below about -60%; inconclusive means no clear call, values can overlap the other calls; inactive means above about -39%; further: on the % scale 0 is the no-effect control and ±100 the full control effect
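Steps: HFFs plated, 16 h 37C; compounds added; HCMV-luciferase added to MOI 1 PFU/cell; 72 h 37C; OneGlo reagent, 5 min room temperature; luminescence read, normalized to controls.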
Pf growth 96h – inhibits malaria parasite growth, 96 h; AID 504834; P. falciparum luciferase reporter growth, 96 h; actives 6.9% (n = 320,000); Potency, µM (top dose mostly 28.7 µM), for inactives: at the highest dose activity change, negative = inhibition, most hits filed as inhibitors; further: potency means the concentration at half of the fitted maximal effect; on the % scale 0 is the no-effect control and ±100 the full control effect
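Luminescence readout: decreased luciferase signal marks inhibited growth of reporter-expressing P. falciparum in infected red cells (2% hematocrit, 0.05% parasitemia final), exposed to compound two generations (96 h, 37 C, 5% CO2).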
Cycloheximide cs – counter-screen for Shiga toxin inhibitors: cycloheximide protein synthesis inhibition | cell reporter, cycloheximide protein synthesis inhibition counterscreen | max response, % | actives 12% (n = 300,000) | AID 2314; in the data active means max response mostly above about 13%, no sharp cut-off; inactive means mostly below about 14%; further: read at 38.3 µM for the half of the compounds with a filed dose; 0% is about no effect
HCV inhibitor – inhibitors of hepatitis C virus infection; actives 3.4% (n = 340,000); Huh7.5.1 HCVcc-Cre infection, luciferase reporter, 44 h; Potency, µM (highest dose often 41.8 µM), without a hit: at the top dose activity change, negative = inhibition, actives largely listed as inhibitors; AID 651820; further: potency means the concentration at half of the fitted maximal effect; on the % scale 0 is the no-effect control and ±100 the full control effect
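Cells seeded at 1,000/well and cultured 4 h, then compounds added followed by HCVcc-Cre virus (~0.5 moi). After 44 h further culture, luciferase substrate was added, plates held 15 min at room temperature, and luminescence read for 15 sec.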
Active calls of the source: *; u = inconclusive; x = no result given. Most compounds without a hit are left out; they make up all but 21% or so of the library. Unless noted, the call rests on the fitted dose curve; in most records, active means well fitted inhibition curve with a large enough effect; inconclusive means small, poorly fitted or top-dose-only effect, or another doubt; inactive means no such curve, though single readings can be large or run the other way.

SMILES	Pf growth 48h	Shiga inhibitor	HCMV antiviral	Pf growth 96h	Cycloheximide cs	HCV inhibitor
COc1nc2ccccc2nc1N1CCN(c2ccc(F)cc2)CC1	0.0%	-4.0	-38.4	-26.6%	-2.2	-21.4%
CC(=O)OC1CC[C@]2(C#N)[C@H]3CC[C@]4(C)[C@H](C5C=CC(=O)O5)CCC4(O)C3CCC2(O)C1 (some centres undefined)	x	-15.1	-93.3*	-14.2%	-6.8	2.4%
Cc1cc(C)c(N(Cc2ccccc2)S(=O)(=O)c2ccc(OCCNC(=O)c3cc4ccccc4o3)cc2)c(C(=O)NO)c1	x	-3.0	x	x	-7.7	x
COc1cccc(C(=O)OCc2ccccc2C#N)c1O	x	35.8	18.0	-6.1%	21.1*	-6.1%
Cc1cccc(OCC(=O)NC(C)C(=O)N/N=C/c2c(OCc3ccccc3)ccc3ccccc23)c1 (centres undefined)	6.57µM*	14.4	-73.5*	x	6.5	7.94µM*
O=C(N/N=C/c1c(O)n(CCc2ccc(F)cc2)c(=O)[nH]c1=O)c1ccccc1	80.9%	52.8*	19.2	u	14.0*	3.5%
O=C(Nc1cc(S(=O)(=O)N2CCCCCC2)ccc1OCC(F)(F)F)c1cnccn1	u	x	-12.7	u	x	-11.9%
COc1ccc(N2CCN(c3cc(C)c4ccc(C)cc4n3)CC2)cc1	-19.3%	-12.0	-64.3*	-0.4%	-0.9	-15.2%
CCc1ccc(S(=O)(=O)c2cnc3ccc(OC)cc3c2N2CCCC(C)C2)cc1 (centres undefined)	x	x	-28.8	x	x	x
O=S(=O)(c1ccccc1)[C@@]1(c2ccccc2)C[C@@H]2ON=C(c3cccc(Br)c3)[C@@H]2C1	11.7µM*	x	11.6	u	x	u
CCSc1ccccc1C(=O)N1CCN(c2ccc([N+](=O)[O-])cc2)CC1	-26.7%	4.9	-30.4	36.9%	-3.6	10µM*
CCc1cc(C(=O)NCC(c2ccc(OC)cc2)N2CCOCC2)sc1C (centres undefined)	-0.5%	x	35.3	-1.0%	x	21.3%
O=C1OC(Nc2ccc3ncccc3c2)c2ccccc21 (centres undefined)	55.5%	53.9*	-12.1	107.3%	26.8*	12.8%
CCOc1ccc(Br)cc1S(=O)(=O)Nc1ccccc1N1CCOCC1	8.28µM*	-7.2	-6.1	x	9.4	-20.8%
CCOC(=O)c1c(C)[nH]c(N=Nc2ccccc2Cl)c1C	u	97.0*	67.7	16.6%	65.1*	u
C/C(CC(=O)Nc1cc(Cl)ccc1Cl)=N\NC(=O)c1ccco1	-10.2%	82.6*	6.1	u	51.1*	-0.1%
Cc1csc(=O)n1CC(=O)OCC(=O)NNC(=O)c1ccc(Cl)cc1	33.8%	x	-28.9	17.1%	x	-2.2%
CN(C)/N=C/c1ccc(Sc2ccc([N+](=O)[O-])cc2[N+](=O)[O-])o1	-10.5%	12.6	u	-22.4%	-2.6	u
CNC(=S)N/N=C(\C)c1ccc(N2CCOCC2)cc1	-3.8%	85.0*	-99.3*	10.4µM*	60.6*	-15.3%
c1csc(-c2ccc(N3CCOCC3)nn2)c1	146.2%	26.9	-8.9	u	25.5*	8.4%
Cc1ccccc1-c1cc(=O)c2c(O)cccc2o1	61.1%	28.4*	-23.1	-7.3%	22.5*	10.5%
CCN(CC)c1ncccc1C(=O)NCc1cccs1	-22.0%	-10.1	-1.2	-8.2%	-2.8	3.4%
CCc1ccc(-c2nc(CS(=O)CC(=O)NCCc3ccc(Cl)cc3)c(C)o2)cc1 (centres undefined)	x	x	-2.8	x	x	x
Cc1nnc2c(NC3CCCCC3)nc3ccccc3n12	-17.2%	12.0	201.7	-5.1%	-0.7	-10.9%
O=C(NCc1ccco1)C1CCN(C(=O)c2ccc(Cl)cc2)CC1	-25.8%	x	-10.1	u	x	17.8%
SMILES	Pf growth 48h	Shiga inhibitor	HCMV antiviral	Pf growth 96h	Cycloheximide cs	HCV inhibitor
CCCn1c(C)cc(C(=O)CN2C(=O)c3cccc(N)c3C2=O)c1C	58.7%	14.0	71.8	x	17.2*	-15.6%
COc1ccc(C)cc1-n1nnnc1SCc1cc(=O)n2cc(C)ccc2n1	u	26.3	-71.9*	0.5%	3.4	u
COc1ccc(NC(=O)C(Cc2c[nH]c3ccccc23)NC(=O)OC(C)(C)C)cc1 (centres undefined)	x	x	-12.2	x	x	x
COc1ccc(Cn2c(O)c(/C=N/NC(=O)c3ccccc3)c(=O)[nH]c2=O)cc1	11.7%	74.9*	-9.5	-27.7%	37.3*	-13.6%
CCCCn1c(O)c(N=NC(=O)c2ccco2)c2ccccc21	u	86.0*	-13.7	u	65.9*	-2.2%
COc1ccc(S(=O)(=O)N2CCCC2)cc1NC(=O)c1ccccc1	2.8%	18.4	-14.4	11.7µM*	-3.2	13.1%
Cc1ccc(-c2nc3ncccc3o2)cc1NC(=O)c1cccc(OCC(C)C)c1	x	x	-10.7	x	x	x
N#C/C(=C\c1cn(CCOc2ccccc2F)c2ccccc12)C(=O)NCc1cccs1	-7.2%	-3.5	-6.6	26.4%	-1.1	5.8%
CCN1C(=O)/C(=C/N2CC(C)CC(C)C2)SC1=S (centres undefined)	58.5%	-5.6	1.6	-4.5%	5.9	4.2%
Cc1ccc(CNC(=O)C2CCN(S(=O)(=O)c3ccc4c(c3)CCCN4C(=O)C3CCC3)CC2)cc1	x	x	9.4	x	x	x
Cc1ccc(C(=O)Oc2ccc(C(=O)COC(=O)C3CC(=O)N(Cc4ccco4)C3)cc2)cc1 (centres undefined)	-16.3%	68.3*	x	u	29.1*	8.1%
Cc1nn(-c2ccc(Cl)cc2)c2sc(C(=O)N3CCN(C(=O)c4ccco4)CC3)cc12	7.4%	-8.5	x	10.4µM*	-3.1	x
Cc1cc(C)c2c(=O)[nH]c(SCC(=O)c3ccc(C)c(C)c3)nc2n1	39.6%	-4.3	-5.3	-17.5%	6.0	-10.4%
Nc1cc(-c2ccc(OC(F)(F)F)cc2)nn1-c1ccc(Cl)c(Cl)c1	-6.7%	9.1	-65.6*	-9.6%	7.4	-0.5%
O=C(Nc1nc(-c2ccc(Cl)cc2)cs1)C1CCCO1 (centres undefined)	82.1%	90.8*	-8.4	139.2%	36.1*	-30.0%
COc1ccc(CN2COc3ccc4c(-c5ccccc5)cc(=O)oc4c3C2)cc1	x	x	-8.9	x	x	x
CCCCN1C(=O)c2ccc(C(=O)Nc3c(N)n(CCCC)c(=O)n(C)c3=O)cc2C1=O	5.5%	4.5	3.6	5.22µM*	-4.6	1.4%
Cc1cc(C)c(-n2c(SCC(=O)N3CCOCC3)n[nH]c2=O)c(C)c1	33.2%	3.0	-15.5	0.0%	-1.6	10.9%
